# High-throughput results (PubChem BioAssay)
# Fam108B inh = mouse Fam108B serine hydrolase inhibitors, primary screen, counter-screen for RBBP9 inhibitor project, biochemical, fluorescence polarization; recombinant Fam108B, FP-Rh probe fluorescence polarization; 300,000 tested, 0.33% active; inhibition, % at 9.51 µM; AID 1947, 2009;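 active = inhibition above the screen mean inhibition plus 3 SD, computed separately per campaign, cut at about 18% in these data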;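 note: inhibitors lower polarization as less probe binds the enzyme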
# PME-1 inh = PME-1 inhibitors via competitive probe labeling, primary screen, biochemical, fluorescence polarization, FP-Rh probe, HTS | Protein phosphatase methylesterase 1 (Homo sapiens), Q9Y570 | recombinant PME-1 | inhibition, % at 5.9 µM | 320,000 tested, 0.53% active | AID 2130, 2009;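 active = inhibition above the campaign mean of all compounds plus 3 SD, cut at about 26% in these data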;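 note: competitive labeling of PME-1 active site by serine hydrolase directed probe; 0% = PME-1 with DMSO and 100% = wells lacking PME-1 enzyme; inhibitors block probe labeling so polarization falls and inhibition rises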
# Target sequence (Q9Y570 whole entry, looked up): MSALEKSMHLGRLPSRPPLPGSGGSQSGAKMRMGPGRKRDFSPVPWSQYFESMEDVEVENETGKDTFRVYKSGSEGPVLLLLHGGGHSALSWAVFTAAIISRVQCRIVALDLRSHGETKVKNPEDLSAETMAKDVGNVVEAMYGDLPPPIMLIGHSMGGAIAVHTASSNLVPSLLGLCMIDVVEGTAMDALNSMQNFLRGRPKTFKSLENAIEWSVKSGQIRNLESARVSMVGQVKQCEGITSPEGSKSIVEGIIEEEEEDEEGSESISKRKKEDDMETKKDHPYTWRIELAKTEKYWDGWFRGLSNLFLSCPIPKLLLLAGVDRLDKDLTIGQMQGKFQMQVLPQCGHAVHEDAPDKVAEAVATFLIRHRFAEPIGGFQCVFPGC
# pPAFAH inh = pPAFAH enzyme inhibitors, primary screen, biochemical, fluorescence polarization, human; inhibition, % at 3.39 µM; AID 463082, 2010; 330,000 tested, 1.5% active; Platelet-activating factor acetylhydrolase (Homo sapiens), Q13093; recombinant pPAFAH, FP-rhodamine probe fluorescence polarization;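 active = inhibition above the mean inhibition across the screen plus 3 SD, cut at about 25% in these data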;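 note: inhibitors block binding of the rhodamine activity-based probe so polarization drops; 0% = enzyme with DMSO and 100% = wells lacking pPAFAH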
# PAFAH2 inh = PAFAH2 enzyme inhibitors, primary screen, biochemical, fluorescence polarization, human; Platelet-activating factor acetylhydrolase 2, cytoplasmic (Homo sapiens), Q99487; recombinant PAFAH2, FP-rhodamine activity probe; inhibition, % at 3.39 µM; 340,000 tested, 0.99% active;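 active = inhibition above the mean over all tested compounds plus 3 SD, cut at about 30% in these data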;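 note: inhibitors block probe labeling of enzyme so polarization drops; 0% = enzyme with DMSO and 100% = wells lacking PAFAH2 protein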
# PAFAH1B3 inh = PAFAH1B3 enzyme inhibitors, primary screen, biochemical, fluorescence polarization, human | Platelet-activating factor acetylhydrolase IB subunit alpha1 (Homo sapiens), Q15102 | recombinant PAFAH1B3, FP-rhodamine probe | inhibition, % at 3.39 µM | 340,000 tested, 0.28% active | AID 492972, 2010;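 active = inhibition above the screen-wide average of all tested compounds plus 3 SD, cut at about 25% in these data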;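 note: 0% = enzyme with DMSO only and 100% = wells lacking PAFAH1B3 protein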
# PAFAH1B2 inh = PAFAH1B2 enzyme inhibitors, primary screen, biochemical, fluorescence polarization, human | 340,000 tested, 1.2% active | inhibition, % at 3.39 µM | Platelet-activating factor acetylhydrolase IB subunit alpha2 (Homo sapiens), P68402 | AID 492953, 2010 | recombinant PAFAH1B2, FP-rhodamine activity probe;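 active = inhibition above the mean of all tested compounds plus 3 SD, cut at about 24% in these data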;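 note: 0% = enzyme with DMSO and 100% = wells lacking PAFAH1B2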
# Target sequence (P68402 whole entry, looked up): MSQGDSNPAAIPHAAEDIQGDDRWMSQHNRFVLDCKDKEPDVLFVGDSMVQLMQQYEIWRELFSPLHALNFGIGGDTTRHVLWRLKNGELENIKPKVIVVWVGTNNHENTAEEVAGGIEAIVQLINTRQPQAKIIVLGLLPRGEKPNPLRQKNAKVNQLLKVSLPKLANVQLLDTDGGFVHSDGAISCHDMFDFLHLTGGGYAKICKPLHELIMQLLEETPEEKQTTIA
# pPAFAH FP conf = pPAFAH (PLA2G7) enzyme inhibitors, confirmation, biochemical, fluorescence polarization, human; shares compounds with pPAFAH inh; recombinant pPAFAH, FP-Rh probe fluorescence polarization; inhibition, % at 3.39 µM; 2,300 tested, 72% active;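 active = mean inhibition of the triplicate above the hit cutoff set for the earlier primary screen, cut at about 25% in these data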;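 note: 0% = enzyme with DMSO and 100% = wells lacking pPAFAH enzyme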
# Active calls of the source: *; . = not tested or not shown. Rows were chosen to be rich in hits. Some 2.8% of all compounds tested hit in one or more screens of this group.
SMILES,Fam108B inh,PME-1 inh,pPAFAH inh,PAFAH2 inh,PAFAH1B3 inh,PAFAH1B2 inh,pPAFAH FP conf
CN1C[C@H]2CON(C)[C@H]2C[C@H]1c1cccc(Br)c1,.,.,.,-2.7,10.0,3.1,.
O=c1[nH]c(=S)n(-c2ccc(Br)cc2)c(O)c1C=Nc1ccc(N2CCOCC2)cc1,2.4,7.6,57.0*,9.7,-0.6,1.6,33.5*
C=CCn1c(O)c(C=Nc2ccc(N(CC)CC)cc2)c(=O)[nH]c1=O,-3.1,4.4,43.5*,3.5,8.0,1.7,-0.8
C/C(=N\NC(=O)c1ccncc1)c1c(O)[nH]c(=O)[nH]c1=O,2.0,0.9,0.2,.,.,.,.
CN1CCC(c2c[nH]c3ccccc23)C1 (stereo not drawn),1.0,-0.7,44.0*,8.1,8.0,6.6,3.5
N#Cc1ccccc1Cn1cc(C(=O)c2ccco2)c2ccccc21,1.6,5.4,72.3*,3.4,2.2,-1.6,76.7*
Cc1ccccc1-n1c(O)c(C=Nc2ccc(N(C)C)cc2)c(=O)[nH]c1=O,2.2,5.8,46.1*,4.4,3.2,4.8,1.2
CC(C)OCC(O)CN1CC2C[C@@H](C1)Cn1c2cccc1=O (stereo partly drawn),3.3,1.7,2.3,-3.3,2.2,0.9,.
CN1CCC(c2c[nH]c3ccc(O)cc23)CC1,.,.,.,4.8,4.4,-7.8,.
O=C(c1ccco1)c1cn(Cc2ccccc2Cl)c2ccccc12,-14.8,-11.8,73.7*,-2.9,8.8,-2.3,75.9*
CC1CCN(C(=O)c2ccc(N3CC4CC(C3)c3cccc(=O)n3C4)c([N+](=O)[O-])c2)CC1 (stereo not drawn),3.5,-1.5,0.9,-7.3,0.3,-0.4,.
COc1ccc2c(c1O)C13CCN(C)C(C2)C1CCC(=O)C3 (stereo not drawn),-1.7,1.4,0.9,.,.,.,.
c1cc2c(cc1[C@H]1OCC3C1CO[C@@H]3c1ccc3c(c1)OCO3)OCO2 (stereo partly drawn),.,.,7.9,6.8,4.8,1.6,.
CC(C)c1ccc(-n2c(O)c(/C=N/NC(=O)c3ccncc3)c(=O)[nH]c2=O)cc1,-2.9,3.3,8.1,0.2,16.9,3.2,.
O=C1NC(=O)C(=Cc2cc3c(cc2[N+](=O)[O-])OCO3)C(=O)N1,-0.3,-0.6,3.0,8.2,10.2,8.2,.
CC(C)C(=O)c1cn(Cc2ccc(C#N)cc2)c2ccccc12,-0.8,-3.1,4.4,-3.0,-3.4,4.7,.
C=C1[C@@H](OC(C)=O)[C@]23C[C@@H]1[C@@H](OC(C)=O)CC2[C@]12C4C[C@H]3[C@H]1N(CC)C[C@]4(C)CC[C@@H]2O (stereo partly drawn),-1.4,-0.3,4.3,-6.3,0.4,-4.5,.
C#CC[N+]1(C)[C@@H]2CC(OC(=O)C(CO)c3ccccc3)C[C@H]1C(O)C2 (stereo partly drawn),-2.8,1.8,2.1,15.1,17.5,12.9,.
O=C(N/N=C1/CN2CCC1CC2)c1cc2ccccc2cc1O,8.6,9.5,39.6*,10.2,16.9,7.6,8.6
CC(=O)N1CCN(c2ccc(N=Cc3c(O)n(-c4ccc(Cl)cc4)c(=O)[nH]c3=O)cc2)CC1,2.4,7.5,40.6*,-2.3,5.4,6.2,17.4
COc1cc2c(cc1OC)-c1c(OC)c(OC)c(OC)c3ccnc(c13)C2=O,7.7,1.5,38.0*,.,.,.,19.5
CC[N+](CC)(CC#CCO)CC#Cc1ccccc1,3.2,2.9,-5.6,0.0,12.2,6.0,.
COc1ccc2c3c1OC1[C@H](O)CCC4[C@@H](C2)N(C)CC[C@]314 (stereo partly drawn),.,.,35.1*,1.5,4.8,-0.3,1.6
COC(=O)C(C)NC(=S)N1CC2C[C@@H](C1)Cn1c2cccc1=O (stereo partly drawn),0.7,-1.0,7.9,-0.5,8.6,8.8,.
COCCCN=Cc1c(O)[nH]c(=S)[nH]c1=O,3.0,3.3,1.4,2.5,12.8,11.7,.
SMILES,Fam108B inh,PME-1 inh,pPAFAH inh,PAFAH2 inh,PAFAH1B3 inh,PAFAH1B2 inh,pPAFAH FP conf
O=c1[nH]c(=S)[nH]c(O)c1N=Nc1cc(S(=O)(=O)Nc2ccc(Cl)cc2)ccc1Cl,.,41.1*,49.0*,23.7,42.8*,21.4,95.3*
O=C(COC(=O)Cc1ccccc1)Nc1ncc(Cl)cc1Cl,-2.7,-0.6,35.2*,-0.3,4.0,-2.0,22.9
CCc1ccc(N2C(=O)NC(=O)/C(=C\C=C\c3ccco3)C2=O)cc1,-3.1,-12.8,22.9,15.7,-2.2,1.3,.
CCCCCCCCN=Cc1c(O)[nH]c(=O)[nH]c1=O,0.0,2.7,62.5*,.,.,.,1.0
Cc1cc(C(=O)CS(=O)(=O)c2ccccc2)cc(C)c1OC(=O)N(C)C,-0.5,-2.2,37.7*,9.1,5.7,5.7,3.7
Cc1cccc(N2C(=O)NC(=O)/C(=C/c3cc4c(cc3[N+](=O)[O-])OCO4)C2=O)c1,3.2,45.5*,42.1*,17.2,2.2,0.8,-1.0
O=C1NC(=O)N(Cc2ccc(F)cc2)C(=O)/C1=C\C=C\c1ccco1,-3.1,-10.5,36.0*,25.8,8.3,29.6*,9.0
CO[C@@H]1C=CC23c4cc5c(cc4CO[C@]2(O)CN(C)[C@H]3C1)OCO5 (stereo partly drawn),.,.,-2.4,-11.4,8.5,-0.2,.
CCCCN1C(=O)/C(=C/c2ccc(N(C)C)cc2)C(=O)N(Cc2ccco2)C1=O,-19.5,-28.4,35.7*,-24.2,-31.9,-13.1,-1.1
C[N+](C)(C)CC(=O)O,-4.3,-5.5,-3.8,7.4,8.1,3.1,.
CC(C)c1ccc(N2C(=O)NC(=O)/C(=C/C=C/c3ccco3)C2=O)cc1,-1.3,-11.6,42.7*,6.5,-0.8,1.0,6.8
CC(C)c1ccc(-n2c(O)c(/C=N/NC(=O)c3ccccc3O)c(=O)[nH]c2=S)cc1,0.7,12.0,46.8*,-17.9,-13.1,-7.9,45.4*
O=[N+]([O-])c1ccc(N2CCCC2)cc1N/N=C1\CN2CCC1CC2,3.0,3.1,8.1,2.4,1.9,2.8,.
